Compound activity deposited in PubChem BioAssay by National Center for Advancing Translational Sciences (NCATS).
HT1080 IDH1KD tx = qHTS for induction of synthetic lethality in tumor cells producing 2HG: qHTS for the HT-1080-IDH1KD cell line; Potency, µM (series often up to 46.1 µM), usual class: cytotoxic; 2% of 360,000 active; HT-1080 IDH1 knockdown viability, ATP luminescence, 48 h
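In this qHTS, HT-1080 cells depleted of IDH1 are exposed for 48 h at 37 °C to compound titrations. Toxicity is scored from CellTiter-Glo luminescence, with DMSO as full viability and medium alone as none.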
HT1080-NT tox = qHTS for induction of synthetic lethality in tumor cells producing 2HG: qHTS for the HT-1080-NT fibrosarcoma cell line | HT-1080-NT fibrosarcoma viability, CellTiter-Glo ATP luminescence, 48 h | Potency, µM (highest dose often 46.1 µM), most hits filed as cytotoxic | 1.6% of 360,000 active;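 further: NT is the 2HG producing partner of a matched IDH1 knockdown line; nearly all actives have a fitted effect of over 55% in size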
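Viability by CellTiter-Glo luminescence after 48 h compound exposure at 37C of HT-1080-NT cells (750/well, RPMI, 5% FBS). % activity scaled between DMSO wells and medium-only wells, then curve-fitted and categorized by curve class.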
TDP1 cell CPT = qHTS for Inhibitors of human tyrosyl-DNA phosphodiesterase 1 (TDP1): qHTS in cells in presence of CPT. chicken DT40 Tdp1-/-;hTDP1 cells + 20 nM CPT, ATP luminescence, 48 h. Potency, µM (top dose mostly 46.2 µM), actives largely listed as inhibitors. 12% of 420,000 active; further: nearly all actives have a fitted effect of over 55% in size
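Chicken DT40 Tdp1-/- cells complemented with human TDP1, 400 cells/well, exposed to compounds plus 20 nM camptothecin for at least 48 h at 37 C; viability read as ATP content by CellTiter-Glo luminescence.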
DT40 TDP1 no CPT = qHTS for Inhibitors of human tyrosyl-DNA phosphodiesterase 1 (TDP1): qHTS in cells in absence of CPT; DT40 Tdp1-/- hTDP1 cells, no CPT, ATP luminescence, 48 h; Potency, µM (top dose mostly 46.2 µM), most hits filed as inhibitors; 15% of 420,000 active; AID 686978, 2013; further: nearly all actives have a fitted effect of over 55% in size
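Chicken DT40 Tdp1-/- cells complemented with human TDP1, screened without camptothecin (DMSO vehicle only), 400 cells/well. Compounds pin-transferred, cells incubated at 37 °C for at least 48 hr. Growth read as ATP-dependent luminescence (CellTiter-Glo, 30 min at RT).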
IL-1B inflam inh = qHTS for Inhibitors of Inflammasome Signaling: IL-1-beta AlphaLISA Primary Screen. THP-1 LPS/ATP IL-1B secretion, AlphaLISA, 16 h; stronger effect = lower value. 4.7% of 360,000 active. activity change, % at 57.5 µM. AID 743279, 2014; in the data active means activity change below about -50%; inconclusive means mostly about -30% to -49%
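THP-1 cells pretreated 1 hr with compounds (up to 57.5 uM final), then stimulated with LPS (250 ng/mL final) plus ATP (1.25 mM final); secreted IL-1B measured by AlphaLISA after 16 hr, decreased signal indicating inhibition.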
Hits are given with their value; . = inactive; ? = inconclusive; / = not tested or not shown; [ ] = another dose, or the depositor's remark. Sampled rows, rich in hits. Any-hit rate of the full collection: about 19%. Unless noted, the call rests on the fitted dose curve; in most records, active means well fitted curve in the direction sought with a large enough effect; inconclusive means small, poorly fitted or top-dose-only effect, or another doubt; inactive means no such curve, though single readings can be large; an effect the other way counts as inactive or inconclusive.

SMILES | HT1080 IDH1KD tx | HT1080-NT tox | TDP1 cell CPT | DT40 TDP1 no CPT | IL-1B inflam inh
Cn1c(=O)c([N+](=O)[O-])c(NCC(O)c2ccccc2)c2ccccc21 (stereo unspecified) | . | . | ? | 18.4µM | .
CCn1c2ccccc2c2cc(NC(=O)COC(=O)c3ccc(NC(=O)CC#N)cc3)ccc21 | . | . | . | . | .
N=C1SCC(=O)N1c1ncc(Cc2ccccc2Cl)s1 | . | . | ? | ? | -102
Cc1[nH]n(-c2ccc([N+](=O)[O-])cc2)c(=O)c1/C=N/N1CCOCC1 | ? | ? | 12µM | ? | .
COC(=O)CNc1nc(C2CC2)nc2c1nnn2Cc1ccccc1Cl | . | . | . | . | .
CC1CCN(Cc2csc(N)n2)CC1 | . | . | . | . | .
CC(=O)NC(Cc1ccc(Cl)cc1)C(=O)NCC(N)C(=O)c1ccccc1 (stereo unspecified) | . | . | 16µM | ? | /
COc1ccc(S(=O)(=O)N2CCOCC2)cc1NC(=O)COc1cccnc1[N+](=O)[O-] | . | . | . | . | ?
O=C1c2ccccc2NC2CCCCCN12 (stereo unspecified) | . | . | . | . | .
COc1cc2c(NC3CCN(C)CC3)nc(N3CCCN(C)CC3)nc2cc1OCCCN(C)C | . | . | ? | ? | /
CCCOc1ccc(C(=O)Nc2nc(C)c(Cc3ccc4c(c3)OCO4)s2)cc1 | ? | . | ? | 7.31µM | .
CCOc1ccc(CNC(=O)CCC(=O)n2ncc3ccc(Cl)cc32)cc1 | . | . | . | . | .
CC(=O)/C=C(\C)N=Nc1c(O)[nH]c2ccccc12 | . | . | . | . | .
CC(C)(C)CC(=O)N1CCC(c2nc3c(nnn3Cc3c(F)cccc3Cl)c(=O)[nH]2)CC1 | . | . | 16.4µM | ? | .
CC(C)(C)OC(=O)C[C@H]1C/C=C\C[C@@H](CC(=O)N(CCO)Cc2ccccc2)C(=O)N[C@@H](Cc2ccccc2)COC1=O | . | . | ? | ? | .
CC1CCC(N2CC(=O)N(C3CCCC3)C(c3ccc(Cl)cc3)C2=O)CC1 (stereo unspecified) | / | / | ? | 16µM | /
O=C(c1ccc(F)cc1)C1CCN(C(=O)Nc2ccc(F)cc2)CC1 | . | . | ? | ? | .
COc1ccc(NC(=O)OCCN2CCN(Cc3ccccc3)CCC2=O)cc1 | . | . | . | . | .
CSc1cc(C)c(OCC(=O)Nc2c(C)nn(C)c2C)c(C)c1 | . | . | 14.6µM | ? | .
COc1cccc(CC(NC(C)=O)C(=O)NC2CCN(c3nnnn3-c3ccccc3)CC2)c1OC (stereo unspecified) | . | . | . | . | .
N#CCCn1c(=O)c(-c2cccc(C#N)c2)nc2cnc(N3CCOCC3)nc21 | / | / | . | . | /
CCOc1ccccc1NC(=O)C1CCCN1S(=O)(=O)c1ccc2nc(-c3ccccc3)[nH]c2c1 (stereo unspecified) | / | / | 10µM | 6.5µM | /
CCCCc1c(O)nc(SCC(=O)N2CCOCC2)[nH]c1=O | . | . | . | . | .
O=C(C[C@H]1C[C@H](C(=O)N2CCOCC2)[C@@]2(CCC3CCCC3)c3[nH]c4cc(-c5ccco5)ccc4c3CCN2C1=O)NCc1ccco1 | ? | . | ? | 16µM | -55
Fc1ccc(Nc2nc(Oc3ccccc3F)nc(N3CCCC3)n2)cc1 | . | . | . | ? | -53
SMILES | HT1080 IDH1KD tx | HT1080-NT tox | TDP1 cell CPT | DT40 TDP1 no CPT | IL-1B inflam inh
NC(CCc1ccccc1)c1csc(Nc2ccc(C(=O)NCCO)cc2)n1 (stereo unspecified) | . | . | ? | 23.1µM | .
COc1cccc(CC(=O)Nc2ccc3c(c2)c(=O)n(C)n3-c2ccc(C(C)(C)C)cc2)c1 | . | ? | 26µM | ? | .
Cc1nc(N2CCCCC2)c2c(C)c(C(=O)Nc3ccc4c(c3)OCCO4)sc2n1 | . | . | ? | 4.11µM | /
CCOC(=O)c1ccc(S(=O)(=O)N2CCN(C3CC(=O)N(c4ccc(OC)cc4)C3=O)CC2)cc1 (stereo unspecified) | . | . | . | . | .
Cc1ccc(NC(=O)c2cc(S(=O)(=O)NCCc3ccc(Cl)cc3)ccc2F)cc1 | / | / | ? | 13µM | /
Cn1c2ccccc2c(=O)c2cc(NCCCN3CCOCC3)ccc21 | . | . | ? | ? | ?
Cc1sc(NC(=O)Cc2ccc3c(c2)OCO3)nc1-c1ccc2c(c1)CCN2C(=O)c1ccccc1F | ? | . | 18µM | 8.2µM | ?
COc1cc(CNCCCSc2nnnn2C)cc(Br)c1OC | / | / | . | . | /
COc1ccc(NC(=O)CSCc2cc(=O)c3cc(Cl)ccc3[nH]2)cc1 | / | / | . | . | /
COc1ccc(S(=O)(=O)N2CCN(C(=O)NCc3ccc(OC)c(OC)c3)CC2)cc1 | . | . | . | . | .
COCCNc1nc(NCCOc2ccccc2Cl)c2sccc2n1 | ? | ? | 13µM | 16.4µM | .
C#CCN(C[C@H]1[C@H](OC(=O)NCC2CCCCC2)[C@H](OC(=O)NCC2CCCCC2)C[C@@H](C(=O)OC)[C@H]1C(=O)OC)S(=O)(=O)c1ccc(C)cc1 | . | . | 2.91µM | 2.91µM | .
COc1ccc(-c2cnnc(N/N=C/c3ccc(C)o3)n2)cc1 | . | . | ? | 18.4µM | .
COc1ccc(CC2S/C(=N/N=C/c3ccccc3O)NC2=O)cc1 (stereo unspecified) | . | . | 3.3µM | 0.92µM | .
COc1ncnc2c1ncn2CCCNc1ccc(C)c(C)c1 | . | . | ? | 13µM | .
Cc1cc(C(=O)COc2ccc(C#N)cc2)c(C)n1C1CC1 | . | . | ? | 18.4µM | .
COC(=O)c1ccc(NC(=O)CSC2=Nc3ccccc3C3CC=NN23)cc1 (stereo unspecified) | . | . | 23.1µM | 23.1µM | .
CC(C)N(Cc1nc(-c2ccc(Cl)cc2)no1)C(=O)CN(C)S(=O)(=O)c1ccc(Cl)cc1 | ? | . | . | ? | .
COc1ccc(/C=C2\C(=O)NC(=S)N2C(=O)c2ccc(C)cc2)cc1 | . | . | ? | 15µM | .
CCc1ccc(OCC(=O)N(Cc2ccc(OC)cc2)C2CCS(=O)(=O)C2)cc1 (stereo unspecified) | / | / | ? | . | /
COc1cc2nc(SCc3ccc(C(F)(F)F)cc3)n(Cc3cccs3)c(=N)c2cc1OC | . | . | . | . | .
C=CCn1c(N2CCN(c3ccc(OC)cc3)CC2)nc2c1c(=O)n(C)c(=O)n2C | . | . | 20.6µM | 18.4µM | .
Cc1cccc(-n2ncc(C(=O)N3CCN(c4ccc(C)cc4C)CC3)c2C2CCN(C(=O)OC(C)(C)C)CC2)c1 | / | / | ? | . | /
